Bioassay records as filed in PubChem.
In the library only some 21% were active in any assay of this set; here they are far more common.
Shiga inhibitor: Shiga toxin inhibition; Vero cells, Shiga toxin protein synthesis inhibition reporter; inhibition, % at 38.7 µM; actives 9.2% (n = 290,000); AID 2315; in the data active means inhibition mostly above about 28%, no sharp cut-off; inactive means mostly below about 43%
HCV inh: inhibitors of hepatitis C virus infection. Huh7.5.1 HCVcc-Cre infection, luciferase reporter, 44 h. Potency, µM (highest dose often 41.8 µM), usual class: inhibitors. actives 3.4% (n = 340,000)
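Infectious HCV cell culture screen: compound-treated cells (1,000/well, pre-plated 4 h) are infected with HCVcc-Cre at roughly 0.5 moi and grown 44 h. Infection is quantified by luciferase signal after 15 min substrate incubation at room temperature.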
Pf growth 96h: P. falciparum growth inhibition at 96 hours; actives 6.9% (n = 320,000); AID 504834; P. falciparum luciferase reporter growth, 96 h; Potency, µM (doses to about 28.7 µM), usual class: inhibitors
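Two-generation exposure (96 h) targets delayed-death phenotype. Reporter parasites carrying integrated firefly luciferase, in red cells at 2% hematocrit and 0.05% parasitemia final, kept at 37 C, 5% CO2; luminescence loss indicates inhibition.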
AMA1 RON2 block: inhibitors of Plasmodium falciparum AMA1-RON2 interaction; AlphaScreen AMA1-biotinylated RON2 peptide binding; Potency, µM (doses to about 58.2 µM), hits mostly inhibitors; actives 0.2% (n = 360,000); further: nearly all actives have a fitted effect of over 45% in size
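AMA1 (3D7) with his tag at 25 nM final met compounds first, then biotinylated RON2 peptide at 25 nM; detection used donor plus acceptor beads, 10 µg/mL apiece, read by AlphaScreen after 30 min at room temperature.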
Cycloheximide cs: counter-screen hit for Shiga toxin inhibitors, cycloheximide. cell reporter, cycloheximide protein synthesis inhibition counterscreen. max response, %. actives 12% (n = 300,000). AID 2314; in the data active means max response mostly above about 13%, no sharp cut-off; inactive means mostly below about 14%; further: read at 38.3 µM for the half of the compounds with a filed dose
Pf growth 48h: inhibits P. falciparum growth in the first generation, 48 h. P. falciparum luciferase growth in erythrocytes, 48 h. Potency, µM (highest dose often 28.7 µM), actives largely listed as inhibitors. actives 5.9% (n = 310,000). AID 504832
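Parasite viability was followed by luminescence of a genomically integrated firefly luciferase. Cultures held 0.1% parasitemia at 2% hematocrit (final), incubated under 5% CO2 at 37 C.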
Of the large screens only hits and unclear results are named; the others gave an inactive call. Unless noted, the call rests on the fitted dose curve; in most records, active means well fitted curve in the direction sought with a large enough effect; inconclusive means small, poorly fitted or top-dose-only effect, or another doubt; inactive means no such curve, though single readings can be large; an effect the other way counts as inactive or inconclusive.

CCCNC(=O)c1cc(S(=O)(=O)N2CCCCC2)ccc1N1CCOCC1	Pf growth 48h inconclusive (no result: Shiga inhibitor, Cycloheximide cs)
Cc1cccc(CC2CC(=O)N(c3nc4ccccc4s3)C2=O)c1 (stereo not drawn)	none
CC(OC(=O)c1ccccc1C(=O)N(C)Cc1ccccc1)C(=O)NC1(C#N)CCCCC1 (stereo not drawn)	Pf growth 96h inconclusive, Pf growth 48h 10µM (no result: Shiga inhibitor, Cycloheximide cs)
O=C(NN1CCOCC1)c1ccc(Cl)c([N+](=O)[O-])c1	Shiga inhibitor 62, Cycloheximide cs 27
O=C(O)CC1NCCc2ccccc21 (stereo not drawn)	none
COc1ccc(-c2ccc(N(C)C)cc2)cc1[C@H]1[C@@H]2C=CCC[C@@]2(C)C(=O)N1Cc1ccccc1	Pf growth 96h 9.3µM, AMA1 RON2 block inconclusive, Pf growth 48h 9.3µM
CCN(CC)c1ccc(NC(=O)c2ccccc2)cc1S(=O)(=O)Nc1ccccc1OC	HCV inh inconclusive, Pf growth 96h inconclusive, Pf growth 48h 1.5µM
S=C(NCc1ccccc1)NCc1ccc(Cl)cc1	Pf growth 96h inconclusive
CC(=O)Nc1ccc(C2NC(=O)CCC2[N+](=O)[O-])cc1 (stereo not drawn)	none
CN(Cc1nc2ccccc2c(=O)[nH]1)C(=O)c1ccc(S(=O)(=O)N(C)C)cc1	Pf growth 96h inconclusive (no result: Pf growth 48h)
Cc1ccccc1OCCC(=O)Nc1ccc(S(=O)(=O)N2CCCC2)cc1	none (no result: Shiga inhibitor, HCV inh, Pf growth 96h, Cycloheximide cs, Pf growth 48h)
COc1ccccc1NC1=Nc2cccc3cccc1c23	AMA1 RON2 block inconclusive, Cycloheximide cs 14
Cc1cc(C)cc(OCC(=O)Nc2nc(-c3ccccn3)cs2)c1	HCV inh inconclusive, Pf growth 96h inconclusive, Pf growth 48h inconclusive (no result: Shiga inhibitor, Cycloheximide cs)
COc1ccc(-c2csc(NC(=O)c3ccoc3C)n2)cc1	Shiga inhibitor 152.8, HCV inh 11.2µM, Cycloheximide cs 40.8
Cc1c([N+](=O)[O-])c(C(=O)Nc2ccc3c(c2)OCCO3)nn1C	Shiga inhibitor 85, Cycloheximide cs 52 (no result: Pf growth 96h)
N#Cc1ccc(N)cc1OCCCN1CCCCC1	none (no result: Shiga inhibitor, Pf growth 96h, Cycloheximide cs, Pf growth 48h)
FC(F)(F)c1ccccc1Cc1c(-c2ccc(Cl)cc2)nc2c3ccccc3ccn12	none (no result: Shiga inhibitor, HCV inh, Pf growth 96h, Cycloheximide cs, Pf growth 48h)
O=C(NCc1ccccc1)c1noc2c1CCCC2	Cycloheximide cs 44
COc1cccc(C2CC(c3cccs3)=NN2C(=O)CCC(=O)O)c1OC (stereo not drawn)	Cycloheximide cs 11.3, Pf growth 48h inconclusive
CN(C)c1ccc(N=Nc2ccccc2C(=O)OCC(=O)NC2CCCC2)cc1	Shiga inhibitor 26, Pf growth 96h 8.3µM, AMA1 RON2 block 7.9µM, Cycloheximide cs 24
CCOC(=O)c1c(C)c(C)n(Cc2ccc(OC)c(OC)c2)c1C	HCV inh inconclusive, Pf growth 96h inconclusive, Pf growth 48h 8.3µM
Cc1occc1C(=O)NNC(=O)c1ccccc1Br	Shiga inhibitor 27.8
Cc1oncc1C(=O)N1CCCC(CO)(Cc2ccc(F)cc2F)C1 (stereo not drawn)	Cycloheximide cs 17
O=C(Nc1cc(Br)ccc1O)c1cc(-c2cccs2)on1	Shiga inhibitor 78, Cycloheximide cs 22, Pf growth 48h inconclusive
O=C(c1ccc(-n2cncn2)c([N+](=O)[O-])c1)N1CCN(S(=O)(=O)c2cccc(F)c2)CC1	Pf growth 96h inconclusive, Pf growth 48h inconclusive (no result: Shiga inhibitor, Cycloheximide cs)
O=C(NC(NC(=S)N1CCOCC1)C(Cl)(Cl)Cl)c1cccc2ccccc12 (stereo not drawn)	HCV inh inconclusive, Pf growth 48h 2.94µM
COCCn1c(SC(C(=O)Nc2cc(C)ccc2OC)c2ccccc2)nnc1-c1ccc(Cl)cc1 (stereo not drawn)	Pf growth 96h 9.3µM, Pf growth 48h 13µM
N/C(=N\OC(=O)CCC1CCCC1)c1ccccc1	Cycloheximide cs 20
COc1ccc(-c2cc(C(=O)Nc3cc(Cl)ccc3O)no2)cc1	Shiga inhibitor 70, Pf growth 96h inconclusive, Cycloheximide cs 38, Pf growth 48h inconclusive
Cc1onc(-c2ccccc2)c1C(=O)Nc1nnc(CC(C)(C)C)s1	none
COCCN(C(=O)c1snc(C(N)=O)c1N)C(C(=O)NC1CCCCC1)c1ccc(F)cc1 (stereo not drawn)	Pf growth 96h inconclusive
CN(CC(=O)NCc1ccccc1F)S(=O)(=O)c1ccc(Cl)cc1	none
Cc1ccc(C(=O)NN=Cc2ccc3c(c2)OCO3)cc1	none (no result: Shiga inhibitor, Pf growth 96h, Cycloheximide cs, Pf growth 48h)
O=C(O)c1ccccc1C(=O)Nc1ccc(Oc2ccccc2)cc1	none
Cc1ccc(-c2ccc(=O)n(Cc3cccc(Br)c3)n2)cc1	HCV inh inconclusive, Pf growth 96h inconclusive
COc1ccc(OC)c(CNS(=O)(=O)c2cc(CN3C(=O)c4cccnc4C3=O)ccc2OC)c1	none
CN(C)CCn1cnc2c(c1=N)C(c1ccccc1)c1ccc3ccccc3c1O2 (stereo not drawn)	HCV inh 13µM, Pf growth 96h 5.2µM, Pf growth 48h 5.2µM
COc1ccc(CNC(=O)c2noc3c2CCCC3)cc1	Shiga inhibitor 114, Cycloheximide cs 28
COc1ccc(C2=NOC(C(=O)Nc3cc(C)on3)C2)cc1 (stereo not drawn)	Pf growth 96h 9.3µM (no result: Pf growth 48h)
C=CCNC(=O)/C(C#N)=C/c1c(N2CCN(c3cccc(Cl)c3)CC2)nc2c(C)cccn2c1=O	Pf growth 96h inconclusive, Pf growth 48h 8.3µM
O=C(/C=C/c1ccco1)Nc1cccnc1	Cycloheximide cs 21
COC(=O)C1=C(C)N(CCc2c[nH]c3ccc(OC)cc23)C(=O)C1	Pf growth 96h inconclusive, Pf growth 48h inconclusive
O=C(CN1CCCCC1)Nc1ccc(S(=O)(=O)NC2CCCCC2)cc1	HCV inh inconclusive (no result: Pf growth 96h)
CC(C)c1nnc(SCC(=O)Nc2ccc3c(c2)OCCO3)n1C	none
COCCCN1C(=O)C(CC(=O)NCC2CCCCC2)CC(C(=O)N2CCOCC2)=C1C (stereo not drawn)	none (no result: Shiga inhibitor, HCV inh, Pf growth 96h, Cycloheximide cs, Pf growth 48h)
COc1ccc(/C=C2\SC(=Nc3ccccc3OC)NC2=O)cc1	HCV inh inconclusive, Cycloheximide cs 20.4, Pf growth 48h 0.329µM
O=S(=O)(NCc1cccs1)c1ccc(Br)cc1	none
CC(C)Oc1ccc(N2C(=O)c3ccccc3C2=O)cc1	Cycloheximide cs 17.6 (no result: Pf growth 48h)
CC(C)c1ccc(NC(=O)C2(C)Cc3c(-c4cccc(C(F)(F)F)c4)ccnc3O2)cc1 (stereo not drawn)	none (no result: Shiga inhibitor, HCV inh, Pf growth 96h, Cycloheximide cs, Pf growth 48h)
CC(C)=C[C@@H]1C[C@H](C)[C@H]2CC[C@H](C)c3c(O)c(O)c(C)c1c32	HCV inh inconclusive, Pf growth 96h 10µM, Pf growth 48h 3.7µM (no result: Shiga inhibitor, Cycloheximide cs)
O=C1NC(c2cccs2)Nc2sc3c(c21)CCCC3 (stereo not drawn)	Shiga inhibitor 87, Cycloheximide cs 38 (no result: Pf growth 96h)
